The list is not random: actives were taken first. Their share in the collection is about 2.9%.
PAFAH2 inh = PAFAH2 enzyme inhibitors, primary screen, biochemical, fluorescence polarization, human; recombinant PAFAH2, FP-rhodamine activity probe; inhibition, % at 3.39 µM; actives 0.99% (n = 340,000); AID 492956, 2010;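 active means inhibition above the mean over all tested compounds plus 3 SD, cut at about 30% in these data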;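 further: inhibitors block probe labeling of enzyme so polarization drops; 0% = enzyme with DMSO and 100% = wells lacking PAFAH2 protein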
EBNA-1 inhibitor = EBNA-1 DNA-binding inhibitors, primary screen, biochemical, fluorescence polarization. inhibition, % at 14.8 µM. actives 0.34% (n = 300,000); in the data active means inhibition above about 28%
PAFAH1B3 FP inh = PAFAH1B3 enzyme inhibitors, primary screen, biochemical, fluorescence polarization, human; Platelet-activating factor acetylhydrolase IB subunit alpha1 (Homo sapiens), Q15102; recombinant PAFAH1B3, FP-rhodamine probe; inhibition, % at 3.39 µM; actives 0.28% (n = 340,000); AID 492972, 2010;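 active means inhibition above the screen-wide average of all tested compounds plus 3 SD, cut at about 25% in these data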;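 further: 0% = enzyme with DMSO only and 100% = wells lacking PAFAH1B3 protein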
Target sequence (Q15102 whole entry, looked up): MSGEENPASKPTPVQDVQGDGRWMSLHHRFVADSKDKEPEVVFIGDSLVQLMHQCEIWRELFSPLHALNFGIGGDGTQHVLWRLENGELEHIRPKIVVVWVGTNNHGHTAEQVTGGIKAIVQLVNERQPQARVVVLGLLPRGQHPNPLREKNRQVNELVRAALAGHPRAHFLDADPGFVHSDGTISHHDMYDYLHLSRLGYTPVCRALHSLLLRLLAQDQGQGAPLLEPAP
pPAFAH FP inh = pPAFAH enzyme inhibitors, primary screen, biochemical, fluorescence polarization, human; inhibition, % at 3.39 µM; actives 1.5% (n = 330,000); Platelet-activating factor acetylhydrolase (Homo sapiens), Q13093; recombinant pPAFAH, FP-rhodamine probe fluorescence polarization;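 active means inhibition above the mean inhibition across the screen plus 3 SD, cut at about 25% in these data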;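 further: inhibitors block binding of the rhodamine activity-based probe so polarization drops; 0% = enzyme with DMSO and 100% = wells lacking pPAFAH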
ZTA DNA inh = blocks Epstein-Barr virus ZTA, an EBNA-1 counter-screen | AID 2234 | actives 0.15% (n = 320,000) | inhibition, % at 11 µM | ZTA-DNA binding, fluorescence polarization; in the data active means inhibition above about 33%
Target sequence (P03206 whole entry, looked up): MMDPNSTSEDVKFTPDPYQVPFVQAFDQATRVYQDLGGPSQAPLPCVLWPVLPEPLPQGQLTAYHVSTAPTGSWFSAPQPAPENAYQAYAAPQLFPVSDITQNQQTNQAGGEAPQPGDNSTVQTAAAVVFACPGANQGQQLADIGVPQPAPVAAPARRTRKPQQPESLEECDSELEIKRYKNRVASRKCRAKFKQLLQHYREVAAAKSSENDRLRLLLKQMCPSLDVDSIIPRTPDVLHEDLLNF
PAFAH1B2 inh = PAFAH1B2 enzyme inhibitors, primary screen, biochemical, fluorescence polarization, human. Platelet-activating factor acetylhydrolase IB subunit alpha2 (Homo sapiens), P68402. recombinant PAFAH1B2, FP-rhodamine activity probe. inhibition, % at 3.39 µM. actives 1.2% (n = 340,000);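 active means inhibition above the mean of all tested compounds plus 3 SD, cut at about 24% in these data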;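 further: 0% = enzyme with DMSO and 100% = wells lacking PAFAH1B2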
Target sequence (P68402 whole entry, looked up): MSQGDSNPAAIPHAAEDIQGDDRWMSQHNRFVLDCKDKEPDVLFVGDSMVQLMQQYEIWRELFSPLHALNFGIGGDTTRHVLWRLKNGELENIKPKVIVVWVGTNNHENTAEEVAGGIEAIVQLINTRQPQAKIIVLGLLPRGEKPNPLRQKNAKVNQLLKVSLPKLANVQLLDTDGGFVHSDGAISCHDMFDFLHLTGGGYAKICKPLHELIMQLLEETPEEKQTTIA
PAFAH2 FP conf = PAFAH2 enzyme inhibitors, confirmation, biochemical, fluorescence polarization, human | shares compounds with PAFAH2 inh | recombinant PAFAH2, FP-rhodamine activity probe | actives 65% (n = 2,300) | AID 493030, 2011 | inhibition, % at 3.39 µM;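 active means mean inhibition over three repeats above a set limit taken from the earlier primary screen, cut at about 30% in these data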;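 further: inhibitor blocks binding of rhodamine activity probe so polarization falls; 0% = enzyme with DMSO and 100% = wells lacking PAFAH2 protein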
* hit, by the source's call; . = no result shown.

SMILES | PAFAH2 inh | EBNA-1 inhibitor | PAFAH1B3 FP inh | pPAFAH FP inh | ZTA DNA inh | PAFAH1B2 inh | PAFAH2 FP conf
C/C(=N/O)c1no[n+]([O-])c1/C(C)=N\O | 6.2 | -1.0 | 8.3 | 1.8 | -10.7 | 8.5 | .
Cc1ccc(NC(=O)COC(=O)/C=C/c2c(C)nn(-c3ccc(F)cc3)c2Cl)cc1F | 72.3* | 10.7 | 2.4 | 3.2 | -1.2 | 1.2 | 57.3*
CCC(=O)Nc1nc(C)c(-c2csc(Nc3cccc(C(=O)O)c3)n2)s1 | -2.6 | 9.0 | 8.6 | 17.1 | -10.2 | 2.6 | .
CN(Cc1ccc(F)cc1)C(=O)c1cccc(OCc2ccccc2)c1 | 16.7 | -4.0 | -1.4 | 6.8 | -3.1 | 14.6 | .
CCOc1c2ccc(C(=O)NCCc3ccc(C)cc3)cc2nn1CC | -5.9 | 8.8 | 2.4 | 10.9 | 7.8 | 5.6 | .
Nc1ccc(C(=O)OCC(=O)N2CCc3ccccc3C2)cc1[N+](=O)[O-] | 50.9* | -3.9 | 0.9 | 4.2 | -1.9 | 3.7 | 45.7*
Cc1nn(-c2ccccc2)c(C)c1/C=C/C(=O)OCC(=O)Nc1ncc(C(F)(F)F)cc1Cl | 45.1* | 5.0 | 1.9 | 1.8 | -3.2 | -0.7 | 35.5*
Cc1ccc(NC2Sc3ccccc3NC2=O)cc1Cl (centres undefined) | -4.5 | 3.4 | 5.3 | 2.1 | 4.9 | -17.0 | .
COc1ccc2nc(-n3c(O)c(C4=c5ccccc5=NC4=O)[nH]c3=S)sc2c1 | 59.9* | 22.4 | 18.0 | 20.6 | 0.5 | 15.2 | 39.9*
COc1cc(/C=C/C(=O)OCC(=O)c2ccc(OC(F)F)cc2)ccc1O | 12.3 | . | 5.3 | 8.2 | . | 8.5 | .
O=C1NC(=S)S/C1=C\c1cc(Cl)ccc1Cl | -3.5 | . | 11.6 | . | . | 5.5 | .
CCN(c1ccccc1)S(=O)(=O)c1ccc(OC)c(NC(=O)Cc2ccccc2OC)c1 | 29.8* | . | 7.5 | 0.9 | 13.0 | 0.1 | 16.3
COc1ccc(C(=O)O/N=C(\C)c2ccccc2)cc1 | 61.6* | -0.4 | 3.3 | 9.8 | 9.1 | 1.0 | 44.9*
Cc1cccc(CC(=O)N2CCC(N3CCC(C(=O)N4CCOCC4)CC3)CC2)c1 | -7.4 | 6.7 | 6.7 | 1.4 | 7.0 | -0.1 | .
COc1ccccc1CC(=O)Nc1ccc([N+](=O)[O-])cc1O | 34.5* | -1.8 | 4.9 | -3.4 | -14.7 | 11.3 | 15.5
Cc1cc(Cl)ccc1OC(C)C(=O)Nc1cnn(CCCC(=O)O)c1 (centres undefined) | 0.9 | -13.2 | 4.8 | 6.7 | -14.7 | 0.9 | .
Oc1ccc(/C=N/NC(=S)NCc2ccco2)cc1 | 3.1 | 0.9 | -0.8 | 5.7 | 12.1 | 4.1 | .
O=C(Nc1ccccc1)C1=C(O)CC(c2ccc(Cl)cc2)N2CCN=C12 (centres undefined) | -1.8 | -9.5 | -2.0 | 0.5 | -17.3 | 2.9 | .
O=C(COC(=O)c1cc(S(=O)(=O)N2CCOCC2)ccc1O)Nc1cc(S(=O)(=O)N2CCCC2)ccc1Cl | 77.1* | -23.2 | 8.2 | -2.4 | -3.4 | 7.7 | 75.5*
COc1ccc(N2CCOCC2)c(NC(=O)c2cc3ccccc3o2)c1 | -3.5 | 5.3 | -12.1 | 10.0 | -1.5 | 1.0 | .
Cc1ccc(S(=O)(=O)Nc2ccc3c(c2)nc(CCN2CCN(c4ccccn4)CC2)n3C)cc1 | -4.7 | 1.8 | 0.7 | 2.0 | 14.9 | 11.8 | .
O=[N+]([O-])c1cccc(C(=Nc2cccc(Cl)c2)NO)c1 | 1.9 | 12.1 | 10.4 | 0.4 | -25.4 | 5.5 | .
C=C(C)c1cccc(C(C)(C)NC(=O)NNC(=O)c2ccccc2O)c1 | 35.0* | -24.6 | 18.9 | 0.6 | 5.5 | 1.4 | 29.6
Cc1ccc(C(=O)OCC(=O)Nc2ccc(N(C)C)cc2)cc1NC(=O)c1ccco1 | 40.5* | 8.7 | 2.6 | 0.7 | -8.5 | -2.4 | 34.6*
O=C(COC(=O)C1CC2C=CC1C2)Nc1cccc(S(=O)(=O)N2CCCCCC2)c1 (centres undefined) | 35.7* | 7.1 | 12.3 | 16.4 | -5.8 | 3.1 | 24.0
SMILES | PAFAH2 inh | EBNA-1 inhibitor | PAFAH1B3 FP inh | pPAFAH FP inh | ZTA DNA inh | PAFAH1B2 inh | PAFAH2 FP conf
CC(=O)C1C(c2ccc(F)cc2)c2c(noc2C)CC1(C)O (centres undefined) | . | -6.3 | . | -1.8 | 3.2 | . | .
O=C(CSc1cccc[n+]1[O-])c1ccccc1Br | 39.3* | -10.1 | 2.1 | 0.0 | -3.1 | 3.5 | 38.7*
COc1ccc(/C=C/C(=O)OCC(=O)NC2CCCC(C)C2C)cc1S(=O)(=O)N1CCOCC1 (centres undefined) | 67.4* | 3.3 | -1.1 | 0.3 | 0.3 | 2.4 | 74.7*
CN(C)S(=O)(=O)c1ccc(Cl)c(NC(=O)COC(=O)/C=C/c2ccc(S(=O)(=O)N3CCOCC3)cc2)c1 | 31.3* | 1.7 | 5.2 | -1.1 | -3.9 | -1.1 | 26.0
Cc1ccccc1CSc1nnnn1-c1ccc(C(N)=O)cc1 | 9.6 | 2.7 | 0.3 | 2.0 | -17.3 | 7.4 | .
CC(C)Oc1ccc(C(=O)OCC(=O)c2ccc[nH]2)cc1 | 54.5* | . | 4.8 | 7.6 | . | 2.2 | 35.5*
COc1ccccc1CNC(=O)COC(=O)c1c[nH]c2ccccc12 | 33.4* | . | 5.5 | . | . | 0.5 | 17.7
COc1cc(/C=C(\NC(=O)c2cc(OC)c(OC)c(OC)c2)C(=O)NC(C(=O)O)c2ccccc2)cc(OC)c1OC (centres undefined) | 5.7 | -7.5 | 1.6 | -3.0 | -6.0 | 0.7 | .
N=C1C(c2ccccc2)=C(O)CN1c1cccc(S(N)(=O)=O)c1 | 1.1 | -3.9 | -1.7 | 6.1 | -11.6 | -0.7 | .
CCc1ccc(Nc2n[n+](-c3ccccc3)c(-c3ccc(OCc4ccccc4)cc3)s2)cc1 | -14.8 | 2.1 | -4.7 | 5.5 | 9.3 | 1.1 | .
Cn1c(=O)c2c(ncn2CC(=O)Nc2cc(S(=O)(=O)N3CCCCC3)ccc2O)n(C)c1=O | 32.2* | . | 3.4 | -2.9 | . | 1.2 | 21.1
Cc1ccc(S(=O)(=O)N2CCC(=O)N(CCO)CC2)cc1 | 0.6 | 10.5 | 3.0 | 3.1 | 7.5 | 8.4 | .
CCC(=O)Nc1cccc(-c2cc3ccccc3oc2=O)c1 | -2.4 | 8.7 | 9.1 | -3.2 | -1.2 | 2.4 | .
Cc1ccc(C(=O)OCC(=O)Nc2cc(F)ccc2F)cc1NC(=O)c1ccco1 | 77.7* | 7.0 | -2.4 | -1.1 | -1.5 | 2.0 | 70.3*
NC(=O)CC(NC(=O)Cc1ccc(Br)cc1)c1ccc(N2CCCCCCC2)c([N+](=O)[O-])c1 (centres undefined) | 5.1 | 3.1 | 2.2 | 13.0 | -0.2 | 7.1 | .
COc1ccc(C(=O)COC(=O)/C=C/c2ccc(S(=O)(=O)Nc3cccc(S(N)(=O)=O)c3)cc2)cc1 | 31.7* | 3.0 | 3.4 | -1.9 | 3.0 | 1.5 | 19.1
N#Cc1ccccc1NC(=O)COC(=O)/C=C/c1ccc(S(=O)(=O)N2CCOCC2)cc1 | 50.5* | . | 5.3 | 5.8 | . | 2.1 | 31.1*
CCOC(=O)c1ccc(N2C(=O)C3CCOc4ccccc4C32)cc1 (centres undefined) | 80.4* | . | 9.6 | -0.9 | -1.8 | 9.1 | 62.5*
